Inconclusive results are not listed. Calls of active or inactive are those of the source. Unless noted, the call rests on the fitted dose curve; in most records, active means well fitted inhibition curve with a large enough effect; inconclusive means small, poorly fitted or top-dose-only effect; inactive means no such curve, though single readings can be large or run the other way. Positions of bridges follow the written chain, without caps; N, C: chain ends. Non-standard residues stand in square brackets, D forms with d. Residues, ends and D or L forms follow the SMILES beside them. ξ: configuration not given here. *: point of attachment. Octanoyl(6-Me) = CCC(C)CCCCC(=O)*; ξThr(3R) = C[C@@H](O)C(N)C(=O)O; dDab = NCC[C@@H](N)C(=O)O; Dab = NCC[C@H](N)C(=O)O
How the values were obtained:
[1] = High-throughput drug toxicity screening in the BPDCN cell line Cal-1 (AID 1224825; call rule not given here); conditions: Cal-1 BPDCN cell viability, qHTS; at 45.8 µM (top of the series) unless noted
In short: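 Cal-1 cells, 500 per well in phenol-red-free RPMI with 10% FBS, exposed to compounds for 48 hours at 37C, 5% CO2. Viability read by CellTiter-Glo luminescence; percent activity normalized to DMSO (100%) and 9.2 uM bortezomib final (0%).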

[2] = qHTS assay for measurement of the activity of small molecule inhibitors on Zika virus induced Caspase-3 activity in human iPSC derived neural progenitor cells (hNPCs) (AID 1224857); conditions: hNPCs ZIKV-induced caspase-3/7, Caspase-Glo luminescence, 6 h; series mostly up to 45.7 µM; further: nearly all actives have a fitted effect of over 65% in size; further: potency means the concentration at half of the fitted maximal effect
In short: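 hNPCs seeded 350 cells/well, cultured 16–20 h; compounds added 1 h before ZIKV (2 FFU/cell), 37 C 6 h. Caspase-Glo 3/7 luminescence after 30 min RT; % inhibition from induction scaled to uninfected (0%) and infected (100%) wells.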

[3] = qHTS assay for measurement of the activity of small molecule inhibitors on Zika virus induced Caspase-3 activity in human astrocytoma cells (AID 1224859); conditions: SNB-19 ZIKV-induced caspase-3/7, luminescence, 6 h; series mostly up to 45.7 µM; further: potency means the concentration at half of the fitted maximal effect
In short: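 Luminescence read-out (Caspase-Glo 3/7, 30 min RT) of caspase activity in SNB-19 cells infected 6 h with ZIKV, 2 FFU/cell, after 1 h compound pretreatment; % inhibition from induction normalised to uninfected (0%) and infected (100%) wells.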

[4] = qHTS Screen of the MIPE 4.0 Collection Against Ewings Sarcoma (RDES) (AID 1259252); conditions: RD-ES Ewing sarcoma viability, CellTiter-Glo, 48 h; series mostly up to 45.8 µM; further: nearly all actives have a fitted effect of over 35% in size; further: potency means the concentration at half of the fitted maximal effect
In short: (§1)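 Log-phase cells in RPMI with 5% FBS attached for 4 h, then received compounds as a titration for 48 h at 37C, 5% CO2. Viability was read by CellTiter-Glo luminescence and normalized to DMSO and no-cell wells.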

[5] = qHTS Screen of the MIPE 4.0 Collection Against Ewings Sarcoma (TC71) (AID 1259253); conditions: TC71 Ewing sarcoma viability, CellTiter-Glo, 48 h; series mostly up to 45.8 µM; further: nearly all actives have a fitted effect of over 40% in size; further: potency means the concentration at half of the fitted maximal effect
In short: as §1

[6] = qHTS Screen of the MIPE 4.0 Collection Against Ewings Sarcoma (EW8) (AID 1259255); conditions: EW8 Ewing sarcoma viability, CellTiter-Glo, 48 h; series mostly up to 45.8 µM; further: nearly all actives have a fitted effect of over 35% in size; further: potency means the concentration at half of the fitted maximal effect;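 on viability: 100% = DMSO-treated cells and 0% = medium-only wells without cells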
In short: as §1

[7] = qHTS Screen of the MIPE 4.0 Collection Against Ewings Sarcoma (TC32) (AID 1259256); conditions: TC32 Ewing sarcoma viability, CellTiter-Glo, 48 h; series mostly up to 45.8 µM; further: nearly all actives have a fitted effect of over 45% in size; further: potency means the concentration at half of the fitted maximal effect
In short: as §1

[8] = qHTS profiling of the MIPE4 collection as inhibitors of Plasmodium falciparum (HB3) proliferation (AID 743347; call rule not given here;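 further: plate controls were DMSO vehicle wells for no effect and artemisinin wells for full effect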); conditions: P. falciparum HB3 in erythrocytes, SYBR Green DNA, 72 h; at 28.5 µM (top of the series) unless noted
In short: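 Erythrocytes infected with P. falciparum (0.3% parasitemia, 2.5% hematocrit) incubated with compounds 72 h at 37 C, 5% CO2. Lysis with saponin/Triton buffer containing SYBR Green I, overnight at room temperature in the dark; DNA fluorescence (485/535 nm) normalised to 0.29 uM artemisinin and DMSO.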

[9] = P-glycoprotein substrates identified in KB-3-1 adenocarcinoma cell line, qHTS therapeutic library screen (AID 1346986); conditions: KB-3-1 parental cells viability, CellTiter-Glo, 72 h; series mostly up to 44.5 µM; further: nearly all actives have a fitted effect of over 60% in size;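 further: potency means the concentration at half of the fitted maximal effect; potency is for cytotoxicity meaning loss of cell viability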
In short: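 Compounds were tested in dose-response against KB-3-1 and KB-8-5-11 cells at 37 degree C for 72 h, and viability was measured by luminescence. AC50 values came from curve fitting with class-based activity calls.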

SMILES	viability (% of control) [1]	Potency [2]	Potency [3]	Potency [4]	Potency [5]	Potency [6]	Potency [7]	growth, % of control [8]	Potency [9]
Cc1onc(-c2ccccc2)c1C(=O)N[C@@H]1C(=O)N2[C@@H](C(=O)O)C(C)(C)S[C@@H]12	120%	inactive	inactive	inactive	inactive	inactive	inactive	–	–
COC[C@H](NC(=O)c1cnc(C)s1)C(=O)N[C@@H](COC)C(=O)N[C@@H](Cc1ccccc1)C(=O)[C@@]1(C)CO1	3.48%	inactive	–	0.132 µM (active)	0.296 µM (active)	0.105 µM (active)	0.148 µM (active)	5.53%	–
C[C@H](NC(=O)Cc1cc(F)cc(F)c1)C(=O)N[C@H](C(=O)OC(C)(C)C)c1ccccc1	96.1%	inactive	inactive	inactive	inactive	inactive	inactive	99.7%	–
Nc1ncn([C@@H]2O[C@H](CO)[C@@H](O)[C@@H]2O)c(=O)n1	5.42%	inactive	–	6.62 µM (active)	4.18 µM (active)	7.43 µM (active)	4.69 µM (active)	95%	–
C[N+]1(C)[C@@H]2C[C@@H](OC(=O)C(O)(c3cccs3)c3cccs3)C[C@H]1[C@@H]1O[C@@H]12	97.5%	–	inactive	inactive	inactive	inactive	inactive	–	inactive
COc1cccc2c1C(=O)c1c(O)c3c(c(O)c1C2=O)C[C@@](O)(C(C)=O)C[C@H]3O[C@H]1C[C@H](N)[C@H](O)[C@H](C)O1	3.72%	inactive	inactive	0.0418 µM (active)	0.0662 µM (active)	–	0.0469 µM (active)	6.78%	–
CON=C(C(=O)N[C@@H]1C(=O)N2C(C(=O)O)=C(CSC(=O)c3ccco3)CS[C@H]12)c1csc(N)n1	8.07%	inactive	–	inactive	inactive	inactive	inactive	53.4%	inactive
O=C(NCc1ccccc1)[C@H](Cc1ccccc1)NC(=O)[C@@H]1O[C@@H]1C(=O)NCCc1ccc(O)cc1	54.1%	inactive	inactive	1.05 µM (active)	1.05 µM (active)	1.05 µM (active)	1.18 µM (active)	33.6%	–
COC(=O)[C@@H]1CC2=CC(=O)CC[C@]2(C)[C@@]23O[C@@H]2C[C@@]2(C)[C@H](CC[C@@]24CCC(=O)O4)[C@@H]13	108%	inactive	inactive	inactive	inactive	inactive	inactive	49.1%	inactive
CC(C)(C)[N+]([O-])=Cc1ccc(S(=O)(=O)O)cc1S(=O)(=O)O	111%	inactive	inactive	inactive	inactive	inactive	inactive	63%	–
C=C(C)[C@@H]1CC[C@]2(C)CC[C@]3(C)[C@H](CC[C@@H]4[C@@]5(C)CC[C@H](O)C(C)(C)[C@H]5CC[C@]43C)[C@@H]12	121%	inactive	inactive	inactive	inactive	–	inactive	37.4%	–
Cc1[nH]c(C=C2C(=O)Nc3ccccc32)c(C)c1CCC(=O)O	5.24%	16.6 µM (active)	11.8 µM (active)	0.209 µM (active)	0.296 µM (active)	0.235 µM (active)	0.235 µM (active)	27.3%	–
CCOC(=O)N1CCN([N+]([O-])=NOc2ccc([N+](=O)[O-])cc2C#N)CC1	10.9%	inactive	inactive	2.09 µM (active)	2.64 µM (active)	2.35 µM (active)	–	19.1%	–
CC(C(C)N1CC(=O)NC(=O)C1)N1CC(=O)NC(=O)C1 (centres undefined)	27.4%	inactive	inactive	0.743 µM (active)	0.59 µM (active)	0.743 µM (active)	inactive	98.2%	–
CC(C)(O)CC[C@@H](O)[C@](C)(O)[C@H]1CC[C@@]2(O)C3=CC(=O)[C@@H]4C[C@@H](O)[C@@H](O)C[C@]4(C)[C@@H]3CC[C@]12C	104%	inactive	inactive	inactive	inactive	inactive	inactive	674%	–
CC(C)Oc1ccc(C(=O)N[C@H](CNC(=O)CN(C)C)Cc2ccc(-c3cn4cccc([C@H](C)O)c4n3)cc2)cc1Cl	18.5%	–	inactive	0.235 µM (active)	0.372 µM (active)	–	–	5.09%	–
O=C(CN1C(=O)C2(CCCC2)NC[C@H]1c1cc(F)cc(F)c1)Nc1ccc2c(c1)C[C@@]1(C2)C(=O)Nc2ncccc21	107%	inactive	inactive	inactive	inactive	inactive	inactive	40.3%	–
CCC(C)CCCCC(=O)N[C@@H](CCN)C(=O)NC(C(=O)N[C@H](CCN)C(=O)N[C@@H]1CCNC(=O)C([C@@H](C)O)NC(=O)[C@@H](CCN)NC(=O)[C@@H](CCN)NC(=O)[C@@H](CC(C)C)NC(=O)[C@H](Cc2ccccc2)NC(=O)[C@H](CCN)NC1=O)[C@@H](C)O (stereo partly drawn) ({Octanoyl(6-Me)}-[Dab][ξThr(3R)][dDab][dDab][Dab]F[dL][dDab][dDab][ξThr(3R)]; lactam 4-C)	116%	–	inactive	inactive	inactive	inactive	inactive	96.2%	–
NC(=O)Nc1cc(-c2ccc(CN3CCOCC3)cc2)sc1C(N)=O	6.64%	inactive	inactive	4.69 µM (active)	0.332 µM (active)	0.0935 µM (active)	0.187 µM (active)	33.4%	–

SMILES	viability (% of control) [1]	Potency [2]	Potency [3]	Potency [4]	Potency [5]	Potency [6]	Potency [7]	growth, % of control [8]	Potency [9]
CC1=C(C(=O)Nc2cc3cn[nH]c3cc2F)C(c2ccc(Cl)cc2F)N=C(c2ccnc(Cl)c2)N1 (centres undefined)	3.35%	inactive	inactive	18.7 µM (active)	14.8 µM (active)	26.4 µM (active)	16.6 µM (active)	10.9%	20.6 µM (active)
COc1cc(N2CCC(C(N)=O)CC2)ccc1Nc1nc(N)c(Cl)c(Nc2ccccc2S(=O)(=O)C(C)C)n1	10.6%	inactive	inactive	1.05 µM (active)	16.6 µM (active)	20.9 µM (active)	6.62 µM (active)	53.9%	–
COc1cc(O)c2c(c1)C1OC1C[C@H](O)[C@H](O)C(=O)C=CC[C@H](C)OC2=O (some centres undefined)	5.65%	inactive	inactive	16.6 µM (active)	11.8 µM (active)	7.43 µM (active)	7.43 µM (active)	2.42%	–
C=Cc1c(C)c2cc3nc(cc4[nH]c(cc5nc(cc1[nH]2)C(C)=C5CCC(=O)O)c(CCC(=O)OC)c4C)[C@@]1(C)C3=CC=C(C(=O)OC)[C@H]1C(=O)OC	3.29%	inactive	inactive	0.0418 µM (active)	0.0833 µM (active)	0.118 µM (active)	0.0743 µM (active)	4.7%	inactive
CC(Oc1ccc(O)cc1)(P(=O)(O)O)P(=O)(O)O	107%	inactive	inactive	inactive	inactive	inactive	inactive	98.7%	–
CC(=O)[C@]1(O)Cc2c(O)c3c(c(O)c2[C@@H](O[C@H]2C[C@H](N)[C@@H](O)[C@H](C)O2)C1)C(=O)c1ccccc1C3=O	4.63%	inactive	inactive	0.059 µM (active)	0.0372 µM (active)	0.0187 µM (active)	0.0047 µM (active)	11.5%	–
CC(C=CC1=C(C)CCCC1(C)C)=CC=CC(C)=CC(=O)Nc1ccc(O)cc1	4.87% [at 92.2 µM]	–	inactive	2.41 µM (active)	5.4 µM (active)	4.29 µM (active)	12.1 µM (active)	7.5% [at 57.5 µM]	–
C[C@H](NCc1ccc2c(c1)nc(NC(=O)c1ccc(-c3cn[nH]c3)s1)n2CCc1ccccc1)C(C)(C)C	2.31%	inactive	inactive	2.35 µM (active)	1.48 µM (active)	2.09 µM (active)	2.96 µM (active)	10.1%	–
CCCCCN=C(N)NN=Cc1c[nH]c2ccc(OC)cc12	11.8%	inactive	inactive	6.62 µM (active)	10.5 µM (active)	6.62 µM (active)	4.18 µM (active)	6.26%	–
O=c1ccn([C@@H]2O[C@H](CO)[C@H](O)[C@@H]2F)c(=O)[nH]1	119%	inactive	inactive	3.72 µM (active)	3.32 µM (active)	–	18.7 µM (active)	645%	–
CC[C@@]1([C@@H]2O[C@@H]([C@H]3O[C@@](O)(CO)[C@H](C)C[C@H]3C)C[C@H]2C)CC[C@H]([C@]2(C)CC[C@]3(C[C@H](O)[C@@H](C)[C@@H]([C@@H](C)[C@@H](OC)[C@H](C)C(=O)O)O3)O2)O1	65.7% [at 23.2 µM]	inactive	inactive	0.257 µM (active)	0.257 µM (active)	0.162 µM (active)	0.162 µM (active)	3.89% [at 9.64 µM]	–
Nc1nc(=O)n([C@H]2CSC(CO)O2)cc1F (some centres undefined)	102%	inactive	inactive	inactive	inactive	–	inactive	250%	–
COc1ccc([C@@H]2CNC(=O)C2)cc1OC1CCCC1	–	inactive	inactive	0.833 µM (active)	2.35 µM (active)	9.35 µM (active)	1.87 µM (active)	102%	inactive
C[C@@H]1C(=O)O[C@H]2CC34[C@H]5C[C@@H](C(C)(C)C)C36[C@H](OC(=O)[C@@H]6O)O[C@@]4(C(=O)O5)[C@]21O (some centres undefined)	69%	–	inactive	inactive	inactive	inactive	inactive	–	–
COc1cc(C=CC(=O)CC(=O)C=Cc2ccc(O)c(OC)c2)ccc1O	5.08% [at 92.2 µM]	inactive	inactive	7.62 µM (active)	21.5 µM (active)	6.05 µM (active)	12.1 µM (active)	2.99% [at 57.5 µM]	–
CCOC(=O)[C@H](CCc1ccccc1)N[C@@H](C)C(=O)N1[C@@H](C(=O)O)C[C@H]2CCC[C@@H]21	4.82%	inactive	inactive	5.26 µM (active)	14.8 µM (active)	–	16.6 µM (active)	4.34%	–
O=C1NC(=O)C(=Cc2ccc3nccc(-c4ccncc4)c3c2)S1	4.43%	inactive	inactive	0.187 µM (active)	0.166 µM (active)	0.132 µM (active)	–	3.52%	–
O=C1c2cccc(O)c2C(=O)c2c(O)cc(CO)cc21	116%	inactive	inactive	inactive	inactive	inactive	–	–	–

— PubChem BioAssay (NCATS)
